Here are results for seven compounds from PubChem BioAssay.

In one test the target is Albumin (Bos taurus) (UniProt P02769). The test can be described thus: bovine serum albumin binders on microarray, profiling panel, artefact control for SMM control protein annotation, biochemical, small-molecule microarray, Alexa647 label, 635/667 nm fluorescence (AID 1118).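 Further: score merges 667 nm emission intensity and signal-to-noise per printed compound spot.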 The conditions noted are these: BSA-A647 binding, fluorescence 635 nm, higher = more signal.
Albumin (Bos taurus), sequence (P02769 whole entry, looked up): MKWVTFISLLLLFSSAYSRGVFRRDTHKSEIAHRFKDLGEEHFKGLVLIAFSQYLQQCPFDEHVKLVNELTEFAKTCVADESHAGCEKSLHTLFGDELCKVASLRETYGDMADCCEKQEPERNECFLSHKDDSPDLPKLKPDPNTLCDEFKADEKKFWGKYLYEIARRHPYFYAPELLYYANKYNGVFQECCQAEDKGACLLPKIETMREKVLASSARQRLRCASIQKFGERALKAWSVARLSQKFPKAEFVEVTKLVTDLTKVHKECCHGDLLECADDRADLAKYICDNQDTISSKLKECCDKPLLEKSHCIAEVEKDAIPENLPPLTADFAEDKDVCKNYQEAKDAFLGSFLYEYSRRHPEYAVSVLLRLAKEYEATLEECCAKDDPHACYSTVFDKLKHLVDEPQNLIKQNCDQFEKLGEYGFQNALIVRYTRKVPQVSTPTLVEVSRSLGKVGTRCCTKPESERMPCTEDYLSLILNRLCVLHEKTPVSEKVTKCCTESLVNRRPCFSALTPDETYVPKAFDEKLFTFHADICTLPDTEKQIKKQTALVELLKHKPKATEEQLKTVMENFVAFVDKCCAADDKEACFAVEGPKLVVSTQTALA
A short description of test [1]: small-molecule microarray binders of probe aXIP, primary screen, biochemical, NeuroSMM set, 635/667 nm fluorescence (AID 1119).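 Further: probe is the protein aXip251-270 applied at 1 µg/mL to compound-printed slides; binding of probe to printed compounds measured as 667 nm fluorescence plus signal to noise.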 The following applies: higher = more signal, called active from +8 up or from −8 down.
Test [2] is described as follows: small-molecule binders of probe aNOTCH3, primary screen, biochemical, small-molecule microarray, 635/667 nm fluorescence (AID 1120).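 Further: probe is a biotin-tagged antibody raised against NOTCH3 rather than NOTCH3 protein; score merges spot fluorescence near 667 nm with spot signal to noise.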 The following applies: higher = more signal.
The nature of test [3]: small-molecule binders of probe aNOTCH2, primary screen, biochemical, small-molecule microarray, 635/667 nm fluorescence (AID 1121).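 Further: score merges feature fluorescence read at 667 nm with its signal to noise.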 The following applies: higher = more signal.
Test [4] deals with Carbonic anhydrase 2 (Homo sapiens) (UniProt P00918). The test can be described thus: CAII small-molecule binders, profiling panel, biochemical, small-molecule microarray, Alexa647-labelled CAII (AID 1122). The conditions noted are these: CAII-A647 binding fluorescence, higher = more signal.
Test [5] in a line: COS7 lysate on small-molecule microarray, probe aHis, 635 nm (AID 1123).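 Further: z-score combines 667nm fluorescence intensity with signal-to-noise per printed compound spot.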 The following applies: COS7 cell lysate, fluorescence, higher = more signal.
The nature of test [6]: compound binding in COS7 lysate, probe aLAP1, primary screen, cell lysate, small-molecule microarray (AID 1124).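 Further: lysate comes from COS7 cells expressing LAP1 and is applied at 0.3 µg/mL; score merges spot fluorescence near 667 nm with signal-to-noise over triplicate slides.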 The following applies: probe aLAP1, fluorescence, higher = more signal.
In another test the test system is Sam68 (KHDRBS1). Description: Sam68 small-molecule binders, primary screen, biochemical, small-molecule microarray, 635 nm fluorescence (AID 1125).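 Further: score merges 667 nm channel intensity with signal to noise over triplicate slides.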 The following applies: small-molecule microarray binding, higher = more signal.
For test [7], the system named is Chordin-like protein 2 (CHRDL2). Description: CHRDL2 small-molecule binders, primary screen, biochemical, small-molecule microarray, 635 nm fluorescence (AID 1126).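 Further: printed compound slides probed with Chrdl2 protein at 4 µg/mL for 1 h at 4 C; score merges 667 nm emission intensity with signal to noise over three replicate slides.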 The following applies: small-molecule microarray binding, fluorescence 635 nm; higher = more signal.
In test [8] the target is Concanavalin-A (Canavalia ensiformis) (UniProt P02866). Description: ConA small-molecule binders, primary screen, artefact control for SMM control protein annotation, biochemical, small-molecule microarray, Alexa647 label, 635 nm (AID 1127).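 Further: z combines 667 nm emission intensity with signal-to-noise across three replicate slides.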 The following applies: ConA-A647 binding fluorescence, higher = more signal.
Concanavalin-A (Canavalia ensiformis), sequence (P02866 whole entry, looked up): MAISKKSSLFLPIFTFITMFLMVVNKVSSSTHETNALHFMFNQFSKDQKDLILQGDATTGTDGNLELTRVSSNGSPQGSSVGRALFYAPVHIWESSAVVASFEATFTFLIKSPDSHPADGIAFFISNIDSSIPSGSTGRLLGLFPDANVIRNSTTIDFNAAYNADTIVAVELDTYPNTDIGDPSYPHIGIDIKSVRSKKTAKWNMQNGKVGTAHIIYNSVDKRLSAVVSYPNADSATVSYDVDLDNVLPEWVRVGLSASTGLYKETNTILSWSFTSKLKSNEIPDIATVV
A short description of test [9]: anti-His antibody binders, primary screen, artefact control for SMM control protein annotation, biochemical, small-molecule microarray, 635 nm fluorescence (AID 1128).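 Further: score merges feature fluorescence with signal-to-noise for each printed compound spot.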 The following applies: anti-His Alexa647 antibody binding, higher = more signal.
Test [10] has as its system Human papillomavirus type 1a E7 protein (residues 1-88). Description: HPV1a E7 small-molecule binders, primary screen, biochemical, small-molecule microarray, residues 1-88, 635 nm (AID 1129). The conditions noted are these: small-molecule microarray binding, fluorescence 635 nm; higher = more signal.
Test [11] concerns the target Focal adhesion kinase 1 (Homo sapiens) (UniProt Q05397). The test can be described thus: small-molecule microarray binders of FAK, primary screen, biochemical, 635/667 nm fluorescence, BSA, DTT (AID 1130).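 Further: composite of spot emission at 667 nm and signal to noise over triplicate slides.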 The conditions noted are these: PTK2 binding, 635 nm fluorescence, higher = more signal.
Test [12] concerns Fibrinogen (Alexa647-labelled). Description: fibrinogen binders on compound microarrays, profiling panel, artefact control for SMM control-protein annotation, biochemical, small-molecule microarray, 635/667 nm fluorescence (AID 1131).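 Further: z-score merges 667 nm fluorescence with per-spot signal-to-noise over triplicate slides.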 The following applies: fibrinogen-A647 binding fluorescence, higher = more signal.
Test [13] concerns the target Follistatin (Homo sapiens) (UniProt P19883). The test can be described thus: follistatin binders on small-molecule microarrays, primary screen, biochemical, small-molecule microarray, 635/667 nm fluorescence (AID 1132). The conditions noted are these: FST binding, 635 nm fluorescence, higher = more signal.
Test [14] deals with Fibroblast growth factor 2 (Homo sapiens) (UniProt P09038). The test can be described thus: FGF2 binders on small-molecule microarrays, primary screen, biochemical, small-molecule microarray, 635/667 nm fluorescence (AID 1133). The following applies: small-molecule microarray binding, FGF2, fluorescence 635/667; higher = more signal.
Fibroblast growth factor 2 (Homo sapiens), sequence (P09038 whole entry, looked up): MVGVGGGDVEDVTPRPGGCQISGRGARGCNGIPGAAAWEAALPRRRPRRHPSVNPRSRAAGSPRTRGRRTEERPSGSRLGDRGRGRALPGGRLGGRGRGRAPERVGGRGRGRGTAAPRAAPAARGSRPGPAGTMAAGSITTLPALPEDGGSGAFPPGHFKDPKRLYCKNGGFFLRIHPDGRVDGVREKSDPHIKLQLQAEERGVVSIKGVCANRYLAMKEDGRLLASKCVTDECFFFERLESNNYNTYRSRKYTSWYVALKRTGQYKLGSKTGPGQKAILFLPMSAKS
Test [15] can be described thus: mitochondrial membrane potential change in A549 cells, profiling panel, cell-based, JC-1 fluorescence, basal, 24 h, 100 nL (AID 1138).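 Further: A549 lung adenocarcinoma cells under basal conditions with no added stimulus; test concentration not given here.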 The following applies: higher = more signal.
The next test concerns Lefty1. Description: Lefty1 binders on small-molecule microarrays, primary screen, biochemical, small-molecule microarray, 635/667 nm fluorescence (AID 1139). The following applies: small-molecule microarray binding, fluorescence 635/667; higher = more signal.
Test [16] has as its system wheat germ agglutinin (Triticum aestivum), Alexa647-labelled. Description: wheat germ agglutinin binders on compound microarrays, profiling panel, artefact control for SMM control-protein annotation, biochemical, small-molecule microarray, 635/667 nm fluorescence (AID 1140).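 Further: score merges 667 nm feature emission with signal to noise over triplicate slides.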 The following applies: WGA-A647 binding, 635 nm fluorescence, higher = more signal.
For test [17], the target named is Luciferin 4-monooxygenase (Photinus pyralis) (UniProt P08659). Description: firefly luciferase enzyme inhibitors, primary screen, biochemical, luminescence, purified enzyme, 2006 set (AID 1141).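 Further: cell-free assay with purified firefly luciferase at 100 ng per well in PBS; test concentration not given here.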 The following applies: SteadyGlo luminescence, 30 min, higher = more signal, called active from +8 up or from −8 down.
Luciferin 4-monooxygenase (Photinus pyralis), sequence (P08659 whole entry, looked up): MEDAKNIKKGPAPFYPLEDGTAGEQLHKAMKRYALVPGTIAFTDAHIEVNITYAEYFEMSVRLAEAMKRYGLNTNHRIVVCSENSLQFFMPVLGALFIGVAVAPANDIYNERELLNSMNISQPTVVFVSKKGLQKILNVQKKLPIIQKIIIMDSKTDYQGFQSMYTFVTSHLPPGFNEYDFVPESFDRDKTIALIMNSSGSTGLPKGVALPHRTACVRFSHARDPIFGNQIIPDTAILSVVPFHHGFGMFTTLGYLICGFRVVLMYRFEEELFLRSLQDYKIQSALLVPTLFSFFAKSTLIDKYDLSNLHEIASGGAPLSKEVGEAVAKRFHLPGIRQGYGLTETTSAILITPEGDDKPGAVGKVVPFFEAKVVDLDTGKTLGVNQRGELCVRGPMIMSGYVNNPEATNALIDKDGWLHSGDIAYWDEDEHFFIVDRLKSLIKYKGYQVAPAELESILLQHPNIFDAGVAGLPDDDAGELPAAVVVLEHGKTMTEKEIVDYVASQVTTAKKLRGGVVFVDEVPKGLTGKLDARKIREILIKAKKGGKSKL

The structures appear in SMILES notation. The source made the active and inactive calls.

Follistatin (Homo sapiens), sequence (P19883 whole entry, looked up): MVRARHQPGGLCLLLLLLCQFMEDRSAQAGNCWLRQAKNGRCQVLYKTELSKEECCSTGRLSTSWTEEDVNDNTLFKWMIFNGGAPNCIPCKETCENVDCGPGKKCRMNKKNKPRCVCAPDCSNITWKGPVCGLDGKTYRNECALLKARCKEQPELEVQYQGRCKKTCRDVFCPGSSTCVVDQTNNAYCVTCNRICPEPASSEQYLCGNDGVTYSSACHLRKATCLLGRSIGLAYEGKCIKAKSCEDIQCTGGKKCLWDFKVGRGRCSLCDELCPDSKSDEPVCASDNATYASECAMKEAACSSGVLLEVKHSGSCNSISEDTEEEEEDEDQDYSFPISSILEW
Focal adhesion kinase 1 (Homo sapiens), sequence (Q05397 whole entry, looked up): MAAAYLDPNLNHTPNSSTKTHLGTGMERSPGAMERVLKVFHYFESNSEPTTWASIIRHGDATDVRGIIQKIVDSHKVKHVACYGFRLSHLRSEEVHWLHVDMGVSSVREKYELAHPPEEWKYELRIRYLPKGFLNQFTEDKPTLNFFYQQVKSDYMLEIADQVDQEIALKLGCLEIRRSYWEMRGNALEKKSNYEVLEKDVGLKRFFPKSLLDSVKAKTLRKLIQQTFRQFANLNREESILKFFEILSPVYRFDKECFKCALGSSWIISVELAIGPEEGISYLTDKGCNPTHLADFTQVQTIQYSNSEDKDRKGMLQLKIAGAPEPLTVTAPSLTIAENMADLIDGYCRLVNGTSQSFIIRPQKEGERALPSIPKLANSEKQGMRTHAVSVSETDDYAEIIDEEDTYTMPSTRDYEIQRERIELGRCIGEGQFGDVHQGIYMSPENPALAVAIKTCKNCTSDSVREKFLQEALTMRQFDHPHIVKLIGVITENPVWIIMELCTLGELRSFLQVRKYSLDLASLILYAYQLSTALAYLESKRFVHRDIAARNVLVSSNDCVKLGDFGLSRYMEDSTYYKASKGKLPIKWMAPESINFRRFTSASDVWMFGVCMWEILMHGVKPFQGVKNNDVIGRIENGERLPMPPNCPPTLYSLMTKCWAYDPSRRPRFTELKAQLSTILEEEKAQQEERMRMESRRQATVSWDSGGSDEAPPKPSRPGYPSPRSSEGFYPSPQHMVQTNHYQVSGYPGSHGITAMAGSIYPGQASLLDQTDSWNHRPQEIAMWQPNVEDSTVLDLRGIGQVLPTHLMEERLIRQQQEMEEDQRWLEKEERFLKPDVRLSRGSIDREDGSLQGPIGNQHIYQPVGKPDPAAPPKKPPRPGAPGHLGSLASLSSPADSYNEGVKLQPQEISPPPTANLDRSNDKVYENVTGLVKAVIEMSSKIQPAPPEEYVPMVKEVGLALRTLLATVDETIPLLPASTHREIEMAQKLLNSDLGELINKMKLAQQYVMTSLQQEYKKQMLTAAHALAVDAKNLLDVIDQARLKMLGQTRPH

For the compound `CC(C)[C@@H](OCc1ccccc1)[C@H](C)C=NOC[C@@H](C)[C@H](OCc1ccccc1)C(C)C`, the composite z-score is -0.248 with Albumin (Bos taurus); -0.0111 in [2]; -0.126 in [3]; -0.265 in test [4]; -0.393 in [5]; -0.0427 in test [6]. The composite z-score in the test with Sam68 (KHDRBS1) was -0.24; in [7] it was 0.457; in test [8], 0.31; in [9], 0.0377; in test [10] it was 0.289; in test [11], 0.121. Moreover, the composite z-score was -0.0745 in [12]; 0.426 in test [13]; 0.139 in test [14]; 0.595 with Lefty1; -0.0388 in test [16]. Moreover, the composite Z-score in [1] was -0.161 (inactive). Also, the z-score was -0.753 in [15] and -0.11 (inactive) in test [17].
In the case of `COc1ccc(O[C@H]2C=C[C@@H](c3ccccc3)O[C@@H]2COC(=O)CCC(C)=NOC(C)CN2CCCCc3nc(C)c(C)cc32)cc1` (stereo not given in full), the composite z-score with Albumin (Bos taurus) was -0.485; in test [2] it was -0.0918; in [3], -0.179; in [4], 0.456; in [5], 0.121; in test [6] it was -0.312. Besides, the composite z-score is -0.433 with Sam68 (KHDRBS1); -0.101 in test [7]; -0.929 in test [8]; 4.16 in [9]; -0.303 in test [10]; 0.214 in [11]. The composite z-score in test [12] was -0.78; in test [13], 0.0731; in test [14] it was -0.442; in the test on Lefty1, -0.214; in test [16], 0.878. Further, the composite Z-score in [1] is 0.105 (inactive). Also, the figures for the z-score in test [15] and in [17] were 0.752 and 0.731 (inactive), respectively.
`NC(=O)NCC#Cc1ccc2c(c1)[C@]1(C(=O)N2)[C@H](c2ccc(O)cc2)N2[C@H](c3ccccc3)[C@H](c3ccccc3)OC(=O)[C@H]2[C@@H]1C(=O)N1CCCCCCC1`: the composite z-score is -0.476 with Albumin (Bos taurus); 0.976 in test [2]; -0.172 in test [3]; 0.39 in test [4]; 0.594 in [5]; 0.596 in [6]. Further, the composite z-score in the test with Sam68 (KHDRBS1) was 0.792; in [7], 0.983; in test [8], 0.848; in [9], 0.687; in [10], 0.564; in test [11], -0.222. Further, the composite z-score in [12] is 0.161; in test [13], 1.34; in test [14], 0.25; with Lefty1, 1.02; in test [16] it was 0.604. For the same compound, the composite Z-score in test [1] is 0.645 (inactive). Also, the z-score in [15] is 0.296; in test [17], 0.363 (inactive).
Regarding `COc1ccc(-c2ccc3c(n2)CCCN3CC(O)CN2CCCc3nc(C)c(C)cc32)cc1` (stereo not given), the composite z-score in the test with Albumin (Bos taurus) is 0.683; in [2] it was 0.713; in test [3], -0.0017; in test [4] it was 0.741; in [5], 0.975; in [6] it was 0.677. Further, the composite z-score in the test with Sam68 (KHDRBS1) worked out at 1.2; in [7] it was 1.18; in test [8] it was 1.09; in [9], 2.62; in [10] it was 0.478; in [11] it was 0.351. Further, the composite z-score in test [12] amounted to 0.733; in [13], 1; in test [14], 0.62; in the test on Lefty1, 1.05; in test [16], 1.03. Besides, the composite Z-score in test [1] was 2.43 (inactive). Further, the z-score in [15] was 1.7; in test [17], -1.2 (inactive).
As to `CCOC(=O)CCN1C(=O)[C@H]2[C@H]3[C@H](O)[C@H](O)CC(=NOCc4ccccc4)[C@@H]3CC[C@H]2C1=O`, the composite z-score with Albumin (Bos taurus) was 0.762; in test [2], -0.0996; in [3], -0.199; in test [4], 0.381; in test [5], 0.317; in test [6], 0.784. The composite z-score in the test with Sam68 (KHDRBS1) was 0.37; in [7] it was 0.116; in [8], 0.246; in test [9], -0.261; in [10] it was 0.717; in test [11], 0.163. Further, the composite z-score in [12] was 0.983; in [13] it was 0.722; in [14], 0.383; in the test on Lefty1, 0.963; in [16], -0.0855. Also, the composite Z-score in test [1] was 0.415 (inactive). In addition, the z-score was -0.217 in test [15] and 0.883 (inactive) in [17].
Turning to `CC(C)CON=C1C[C@@H](O)[C@@H](O)[C@@H]2[C@@H]3C(=O)N([C@@H](C)c4ccccc4)C(=O)[C@@H]3CC[C@H]12`, the composite z-score in the test with Albumin (Bos taurus) is 0.663; in test [2], 0.0297; in test [3], -0.0959; in test [4], 0.378; in test [5], 0.754; in test [6] it was -0.0211. Also, the composite z-score with Sam68 (KHDRBS1) is 1.29; in test [7], 0.315; in test [8], 1.07; in test [9] it was 0.728; in test [10] it was 1.17; in test [11], 0.657. Besides, the composite z-score in test [12] is 0.951; in [13], 0.755; in [14], 1.18; with Lefty1, 1.4; in test [16], 0.122. For the same compound, the composite Z-score in test [1] is 0.0312 (inactive). Further, the values for the z-score in test [15] and in [17] were 1.24 and 0.407 (inactive), respectively.
For the compound `CC(C)=CCCC(C)=CCON=C1[C@H]2CCn3c(=O)n(C)c(=O)n3[C@H]2[C@H](O)[C@@H]2O[C@H]12`, the composite z-score with Albumin (Bos taurus) was -0.286; in [2], 0.0297; in [3], -0.14; in test [4], 0.295; in test [5] it was 0.482; in test [6], 0.644. The composite z-score in the test with Sam68 (KHDRBS1) was 1.27; in test [7] it was 0.916; in [8] it was 0.941; in [9], 0.957; in test [10] it was 0.968; in test [11], -0.236. Besides, the composite z-score in test [12] was 0.674; in [13] it was 0.865; in [14], 0.896; in the test on Lefty1, 1.37; in test [16], 0.115. Further, the composite Z-score in test [1] was -0.0793 (inactive). Also, the z-score in test [15] was 0.637; in [17] it was -0.284 (inactive).
